PubChem BioAssay (NCI)
Several values for one entry are separate records, joined by “and”; a condition that tells them apart may be missing. Equal values may be shown once. This is part of a sample that, as a whole, favours compounds with a hit. Of some 79,000 tested, about 15% had one in any assay. Unmarked numbers belong to inactive results. Activity calls are given as the source filed them. Rule as the data show it: active = growth inhibition above about 70%; inactive = the rest.

Experiments:
[1] = NCI Yeast Anticancer Drug Screen. Data for the rad50 strain (AID 155);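 also: 0% = growth of vehicle-only cultures of the same strain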; details: S. cerevisiae rad50 strain growth inhibition; at 50.0 µM; hits give high values
Method in brief: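 A DNA repair-deficient yeast mutant serves as the test organism; compound-induced growth inhibition is calculated against vehicle-treated cells.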

[2] = NCI Yeast Anticancer Drug Screen. Data for the mec2-1 strain (AID 157); details: S. cerevisiae mec2-1 strain, at 50.0 µM, hits give high values
Method in brief: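 Using mec2-1 yeast: add compound, measure growth, express inhibition versus vehicle-treated cultures.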

[3] = NCI Yeast Anticancer Drug Screen. Data for the sgs1 mgt1 strain (AID 161);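 also: 0% = growth of cultures given vehicle only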; details: S. cerevisiae sgs1 mgt1 strain, at 50.0 µM, hits give high values
Method in brief: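 Growth of a repair-deficient yeast mutant was monitored after compound treatment and expressed as inhibition relative to vehicle-treated cultures.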

[4] = NCI Yeast Anticancer Drug Screen. Data for the cln2 rad14 strain (AID 165);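 also: 0% = growth equal to vehicle treated cultures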; details: S. cerevisiae cln2 rad14 strain, at 50.0 µM, hits give high values
Method in brief: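 Yeast strain cln2 rad14, bearing defects in cell cycle control and DNA repair, serves as the test system; values reflect growth inhibition compared with vehicle.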

[5] = NCI Yeast Anticancer Drug Screen. Data for the bub3 strain (AID 167); details: S. cerevisiae bub3 mutant strain, at 50.0 µM, hits give high values
Method in brief: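 Inhibition values come from growth of compound-treated mutant yeast normalised to vehicle-treated controls.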

[6] = NCI Yeast Anticancer Drug Screen. Data for the mlh1 rad18 strain (AID 175); details: S. cerevisiae mlh1 rad18 strain growth inhibition; at 50.0 µM; hits give high values
Method in brief: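 Steps: expose repair-defective yeast to compound; measure growth; express inhibition against vehicle-treated controls.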

Row | SMILES | growth inhibition [1] | growth inhibition [2] | growth inhibition [3] | growth inhibition [4] | growth inhibition [5] | growth inhibition [6]
1 | Cc1cccc(NC(=O)C(=O)C2C(=O)NC(=O)NC2=O)c1C | 0.7% | 13.8% | -14% | 7.25% | 20.2% | 12.2%
2 | NCCN.NCCN.O=C([O-])CCl.O=C([O-])CCl.[Co+3].[O-][Cl+3]([O-])([O-])[O-] | -23.8% | 3.45% | -43.2% | 8.4% | -18.5% | -9%
3 | COC(=O)C1=C(N2CCCC2)C2c3ccccc3SC12C(=O)OC (stereo not drawn) | 20.1% | 10.8% | -0.25% | 0.7% | 14.2% | 9.3%
4 | CC1=C/C(=N\[Se]c2ccccc2)C(=O)C(C)=C1 | 43.7% | 27.4% | 24% | -9.05% | 47.4% | 36.3%
5 | CCC[CH2][Sn]1([CH2]CCC)[O]C(=O)c2ccc(N)cc2[O]1 | 87.3% (active) | 92.5% (active) | 89.5% (active) | 89.4% (active) | 89.1% (active) | 89.8% (active)
6 | CN1CCC(C(O)(c2ccccc2)c2ccccc2)CC1 | -1.95% | -11.3% | 12.3% | -39.1% | -6.45% | -25.4%
7 | CC1COC(Nc2cccc3c2CCCC3)=N1 (stereo not drawn) | -10.1% | -13.7% | -10.6% | -34% | -8.1% | 3%
8 | C[N+](C)(C)Cc1ccc2ccccc2c1Br | 30.3% | 7.05% | 10.2% | 10.3% | 0.2% | 20.6%
9 | C=Cc1cc(OC)c2c(c1)c(=O)oc1c2cc(OC)c2c(O)ccc(C3OC(C(C)O)C(O)C3O)c21 (stereo not drawn) | 88% (active) | 91.7% (active) | 89.1% (active) | 90.2% (active) | 90% (active) | 89.3% (active)
10 | C=C(C(=O)OC1CC2CCC(C1)[N+]2(C)[O-])c1ccccc1 (stereo not drawn) | 7.4% | -6% | -19.4% | -2.95% | 3.1% | -23.3%
11 | CNC(P(=O)([O-])[O-])P(=O)([O-])[O-].N.N.[Pt+2] | -0.2% | -16.3% | -47.2% | -17.1% | -8.65% | -15.7%
12 | O=C1C2CCN(CC2)C1Cn1cnc2c(Cl)ncnc21 (stereo not drawn) | -3.9% | 4.1% | -4.35% | -0.55% | -2.55% | -0.75%
13 | O=S(O)(O)=S.[Co+3].[NH-]CC[NH-].[NH-]CC[NH-].[NH2-].[NH2-] | -8.05% | -6.85% | 2% | -19.4% | 14.8% | 7.05%
14 | CC(C)CCON=C(N)N | -23.8% | -2.25% | -13.7% | -40% | -5.6% | 2.55%
15 | CC1=CC(=O)CC2(C)CCC(C(C)CC(=O)CC(C)C)CC12OO (stereo not drawn) | 89.4% (active) and 88.8% (active) | 92.3% (active) and 92% (active) | 91.6% (active) and 91.4% (active) | 91.8% (active) and 91.7% (active) | 89.4% (active) | 91.3% (active) and 89.5% (active)
16 | Cc1ccc(O)cc1 | -27.4% | 24.1% | -22% | -31.2% | 1.1% | -30.1%
17 | CC(C)[CH2][Sn]([CH2]C(C)C)([CH2]C(C)C)[C](C)(C)C | 99.3% (active) | 99.7% (active) | 99.5% (active) | 99.2% (active) | 99.4% (active) | 99.5% (active)
18 | COC1=CCC2=C(CC[C@H]3[C@H]2CCP3C)C1 (stereo partly drawn) | 8.65% | -10.8% | -7.85% | -17.9% | 0.9% | 5.25%
